# Assay outcomes as filed in PubChem.
# In the library only some 2.8% were active in any assay of this set; here they are far more common.
# Pol iota inh – inhibitors of human DNA polymerase iota; hit rate 1% among 390,000; Q9UNA4; AID 588590; Potency, µM (series often up to 115 µM), most hits filed as inhibitors; Pol iota fluorescent replication assay, 10 min
#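 Pol iota at 10 nM preincubated 15 min with compounds at room temperature; reaction started with fluorescent substrate, 50 nM final. Fluorescence read kinetically at 0 and 10 min; buffer-only wells as negative control.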
# POLH inh – DNA polymerase eta (human) inhibition; Potency, µM (top dose mostly 114 µM), most hits filed as inhibitors; recombinant Pol eta, fluorescent DNA replication assay; hit rate 1.2% among 390,000; Q9Y253
#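 Fluorescent replication assay: 50 nM final substrate added after a 15 min room-temperature compound preincubation with 10 nM enzyme. Signal taken at 0 min and again at 10 min.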
# POLB inh – blocks human DNA polymerase beta activity. Pol beta primer extension/strand displacement, fluorescence kinetic. Potency, µM (doses to about 114 µM), hits mostly inhibitors. hit rate 1.3% among 340,000
#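 Values derive from four-parameter Hill fits of normalized kinetic data: reads at 0 and 10 min following addition of 50 nM substrate to 10 nM Pol beta preincubated 15 min with compound.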
# Pol kappa inh – inhibitors of human DNA polymerase kappa. purified Pol kappa, fluorescent DNA synthesis assay, 10 min. Potency, µM (doses to about 107 µM), hits mostly inhibitors. hit rate 0.53% among 400,000. AID 588579
#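 Fluorescent qHTS in 1536-well format: enzyme (10 nM) and compound sat 15 min at room temperature before 50 nM substrate (final) was added. Signal taken at 0 and 10 min; no-enzyme buffer wells were negative controls.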
# PI5P4Ka inh – PI5P4K alpha (human) kinase inhibition; P48426; PI5P4Kalpha enzyme, ADP-Glo luminescence, 60 min; hits give low values; max response, %; hit rate 1.2% among 330,000; AID 652105; active = max response of -50% or lower; inconclusive = between -30% and -50%; inactive = -30% or higher; note: value at the top dose of about 77 µM
#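 PI5P4Kalpha ADP-Glo assay; 5 microM ATP final; 60 min RT reaction; HEPES pH 7.4/EGTA/CHAPS, 5% DMSO; controls lacking substrate or enzyme; luminescent end-point.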
# WRN inhibitor – blocks human WRN helicase; WRN helicase unwinding, fluorescent forked duplex, kinetic; Potency, µM (titrated, usually from 114 µM), most hits filed as inhibitors; hit rate 0.46% among 360,000; AID 651768; note: nearly all actives have a fitted effect of over 55% in size
#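 WRN at 20 nM final was preincubated with compound for 15 min at room temperature; reaction started with 100 nM forked duplex oligonucleotide carrying fluorophore and quencher plus 2 mM ATP (final). Unwinding followed kinetically by red fluorescence (ex 525/em 598 nm).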
# Hits are given with their value; - = inactive; ? = inconclusive; . = no result given; [ ] = dose if it differs, or a comment. Unless noted, calls come from the whole dose curve; as a rule, active = well fitted curve in the direction sought with a large enough effect; inconclusive = small, poorly fitted or top-dose-only effect, or another doubt; inactive = no such curve, though single readings can be large; an effect the other way counts as inactive or inconclusive.
SMILES,Pol iota inh,POLH inh,POLB inh,Pol kappa inh,PI5P4Ka inh,WRN inhibitor
COc1cccc(-c2cnc(C(O)c3cccc(F)c3)[nH]2)c1 (stereo unspecified),.,.,.,.,-,-
COC(=O)C1=NNC(C(=O)OC)C1c1ccccc1 (stereo unspecified),-,-,.,-,-,-
Cc1ccccc1-c1cc2c(nn1)-c1ccccc1C2=O,16µM,-,-,-,-,-
O=C(CSc1nc2ccccc2c(=O)n1Cc1ccccc1)Nc1ccc(Br)cc1C(=O)O,?,89.1µM,?,-,-74.7,-[11.6 µM]
O=C(NCCc1ccccc1)c1ccc(Cn2c(=O)c3cccn3c3cccnc32)cc1,-,-,-,-,.,.
O=c1c2ccccc2c(-c2n[nH]c(=S)o2)nn1Cc1ccccc1,-,-,-,-,-86,-
CCc1nn(CC(=O)N2CCCCCC2)c(=O)c2cc3ccccc3n12,-,-,-,-,-,-
COc1cccc(/C=N/Nc2cc(N3CCOCC3)ncn2)c1O,-,-,-,-,-98,-
CC(=O)Nc1ccccc1OCc1cc(=O)n2c3c(sc2n1)CCCC3,-,-,-,-,.,.
O=C(NCC(c1ccco1)N1CCCC1)c1ccc(S(=O)(=O)Nc2ccccc2Cl)cc1 (stereo unspecified),?,?,.,79µM,-,-
COc1ccc(Cl)cc1NC(=O)c1cc2c(=O)n3ccccc3nc2s1,-,.,7.08µM,-,.,.
COC(=O)Cn1c(O)c(N=NC(=O)CNC(=O)COc2cccc(C)c2)c2ccccc21,-,-,-,-,-,-
CCOc1cccc(=O)c2c(C)n(Cc3ccccc3)c(C)c12,-,-,?,-,-,-
O=C(Nc1cccc(C(=O)O)c1)/C(=C\c1ccco1)NC(=O)c1ccccc1Cl,?,-,-,35µM,?,-[11.6 µM]
c1ccc(-c2noc(-c3ccc4ccccc4c3)n2)nc1,-,-,-,-,-,-
O=C(Nc1nncs1)c1cc2c(s1)CCC2,-,-,-,-,-,-
Cc1csc(NC(=O)C(C)N2C(=O)c3ccccc3S2(=O)=O)n1 (stereo unspecified),-,-,-,-,-,-
Cc1ccc(C)c(C2=NNC(=O)CC2)c1,-,-,.,-,-,-
Cc1cccc(CCNC(=O)c2cccc3c2C(=O)N(C2CCCCC2)C3)c1,-,?,11.2µM,-,-,-
Cc1ccc(C)c(N2CCN(Cc3csc(C)c3)CC2)c1,-,-,-,-,.,.
O=C(COC(=O)c1n[nH]c2ccccc12)NC(=O)NC12CC3CC(CC(C3)C1)C2,-,?,35µM,-,-,-
Cc1c(C(=O)N2CCN(c3ccccc3)CC2)sc2nc3n(c(=O)c12)CCC3,-,-,?,-,-,-
O=C(c1ccc(F)c(S(=O)(=O)N2CCOCC2)c1)N1CCN(c2ccc(F)cc2)CC1,-,-,.,-,-,-
Cn1nc([N+](=O)[O-])c(C(C#N)c2ccccn2)c(Cl)c1=O (stereo unspecified),?,-,-,-,-,-
O=C(NO)c1ccccc1O,-,-,-,-,-,-
SMILES,Pol iota inh,POLH inh,POLB inh,Pol kappa inh,PI5P4Ka inh,WRN inhibitor
O=C(NCc1ccco1)/C(=C/c1ccco1)NC(=O)c1ccc(Br)o1,?,?,-,-,-,-[11.6 µM]
CSc1ccc(NC(=O)Nc2ccc(C(=O)NCC(=O)O)cc2)cc1,-,?,28µM,-,?,-
COc1ccc(-c2cc(=O)c3c(C)cc(O)cc3o2)cc1,20µM,?,.,?,-,?
Clc1nc(Cl)nc(-c2cn(-c3ccccc3)c3ccccc23)n1,-,-,20µM,-,-,-
Cc1ccc(-c2nc3s/c(=C\c4ccco4)c(=O)n3n2)cc1,25µM,89µM,28µM,-,.,-
Oc1c(Br)cc(Br)cc1C=Nc1ccc2[nH]ncc2c1,-,-,-,-,-51,-
Cc1ccc(C)n1-c1ccc(C(=O)NCC2CCCO2)cc1 (stereo unspecified),?,?,40µM,-,-,-
Cc1ccc(NC(=O)c2ccc3ncsc3c2)cc1S(=O)(=O)N(C)C,.,.,-,.,.,.
Cc1nc(SCC(=O)NCc2ccc3c(c2)OCO3)nc(C)c1C,-,-,.,-,-,-
CCOC(=O)CSc1nc2c(sc(=S)n2-c2ccc(OCC)cc2)c(=O)[nH]1,-,-,-,-,-,-
CC(C)CCNC(=O)c1ccc2c(c1)NC(=O)C(CS(=O)(=O)Cc1cccc(Br)c1)N2 (stereo unspecified),?,-,10µM,-,.,.
Cc1cc(Br)ccc1OCC(=O)NNC(=O)C(=O)Nc1ccccc1,?,-,28µM,-,-,-
O=C(NCC1CCN(c2ccc(S(=O)(=O)N3CCOCC3)cc2)CC1)c1cccc(Cl)c1,-,-,-,-,.,-
CC(=O)N(CCP(=O)(c1ccccc1)c1ccccc1)Cc1ccco1,-,-,-,-,-,-
CCCCCCCC/C=C\CCCCCCCCCCCC(=O)O,.,.,.,11µM,.,.
O=C(NN=C1c2ccccc2-c2ccccc21)c1ccccc1Br,?,-,0.282µM,-,.,-
CNc1ncnc(Sc2nc(N)nc3nc[nH]c23)c1[N+](=O)[O-],?,-,.,-,-,-
C=CCN(CC=C)c1cnn(-c2nc3ccccc3[nH]2)c(=O)c1Cl,-,-,0.22µM,-,.,-
C=CCOc1c(Cl)cc(CNc2ccc(N(C)C)cc2)cc1OC,8.9µM,-,-,-,.,-
Cc1ccc(/C=C/C(=O)NCc2cccs2)o1,-,-,-,-,-,-
N#Cc1ccc2c(c1)C[C@]1(c3ccsc3)Oc3c(c(=O)oc4ccccc34)C2O1,.,.,2.8µM,.,.,.
Cc1ccc(-n2c(Cc3cccn3C)nnc2SCC(=O)Nc2ccc3c(c2)OCO3)cc1,-,-,-,-,.,-
COc1cc(/C=C2\C(=N)N3N=CSC3=NC2=O)cc(Br)c1OC(=O)c1ccco1,?,79µM,?,-,-81,-
Cc1cccc(C)c1NC(=O)CSc1nnc(-c2ccco2)c(-c2ccco2)n1,?,3.55µM,3.16µM,28.2µM,-69.1,35.5µM
COc1ccc(S(=O)(=O)N2CCOCC2)cc1NC(=O)/C=C/c1ccccc1,-,-,.,-,-,-
N#CCc1nc2ccc(S(=O)(=O)N3CCOCC3)cc2s1,?,-,-,-,-64,-
O=C1NC(=S)SC1=Cc1ccccc1Br,?,?,.,-,-72.1,?
N#Cc1cc(C#N)c(SCC(=O)N2CC(=O)Nc3ccccc32)nc1N,?,?,.,?,-53,-
